# This is part of a sample that, as a whole, favours compounds with a hit. Of some 83,000 tested, about 20% had one in any assay.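 Cell lines were cultured in 96-well plates, exposed to a single compound concentration, and assessed for percent growth 48 hours later.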 Activity calls are given as the source filed them. How the source made its calls: active means growth percent below 10; inactive means the rest.
# System: HL-60(TB) leukemia
# Assay: NCI-60 one-dose screen, 48 h (100 = growth as untreated, 0 = no growth, -100 = all killed)
# Conditions: 10 µM unless noted
row,SMILES,growth
1,c1cnc2[nH]cc(-c3nc(-c4ccsc4)cs3)c2c1,104% (inactive)
2,CCCCC(CC)CN=C(N)NC(N)=NCCCCCCN=C(N)NC(N)=NCC(CC)CCCC (stereo not given),-76.8% (active)
3,O=C(CN(C1CCCCC1)C1CCCCC1)Nc1ccc(S(=O)(=O)c2ccc(NC(=O)CN(C3CCCCC3)C3CCCCC3)cc2)cc1,-39.3% (active)
4,C=CCNC(=S)N/C=C(/C(=O)c1ccccc1)c1ccccc1,101% (inactive)
5,c1ccc(-c2cc(-c3cc(-c4ccccc4)on3)no2)cc1,64% (inactive)
6,COC(=O)c1oc2c(C(C)=O)c(OCCCN(C)C)ccc2c1C,75.3% (inactive)
7,c1ccc2cc(Cn3cc(CSc4nc5ccccc5s4)nn3)ccc2c1,102% (inactive)
8,COc1ccc(C2(Cl)c3ccccc3N(c3ccccc3)c3ccccc32)cc1,-22.3% (active)
9,C/C=C(/C)C(=O)O[C@@H]1CC(C)(C)CC2C34OC(=O)[C@@]21CC[C@@]3(C)[C@]1(C)CCC2C(C)(C)C(=O)CC[C@]2(C)C1C[C@@H]4O (stereo not given in full),6.92% (active)
10,CCN(CC)CC(O)CNc1c2ccc(Cl)cc2nc2ccc(OC)cc12 (stereo not given),-0.864% (active)
11,CC(C)c1ccc(C(=O)Nc2sc3c(c2C#N)CCC(=O)C3)cc1,-16.7% (active)
12,CSc1nc2c(c(=O)n1C)CN(Cc1ccccc1)C(=O)CN2,84.9% (inactive)
13,CCCCSc1ncnc2c1ncn2C1CCCCO1 (stereo not given),90.4% (inactive)
14,COc1ncc(-c2ccc3ncnc(Nc4cccc(Cl)c4)c3c2)cc1NS(=O)(=O)C1CC1,36.7% (inactive)
15,O=C1/C(=C/c2ccc(Cl)cc2)SC(=Nc2ccc(Cl)cc2)N1Cc1nc2ccccc2[nH]1,95.8% (inactive)
16,O=C(/C=C\c1cccc([N+](=O)[O-])c1)/C=C/c1cccc([N+](=O)[O-])c1,123% (inactive)
17,COc1ccc(-c2c(-c3cc(OC)c4c(c3)OCO4)noc2N)cc1,-7.49% (active)
18,COc1ccc(C(=O)C2C(C#N)C(C#N)C3c4ccccc4C=CN23)cc1 (stereo not given),94.7% (inactive)
19,CCCCNC1(C#N)CCN(Cc2ccccc2)CC1,153% (inactive)
20,Cc1cc(C)c(/C=C2\C(=O)Nc3ccc(NC(=O)CCCCCCC(=O)NO)cc32)[nH]1,19.4% (inactive)

row,SMILES,growth
1,C=C1C(=O)O[C@H]2[C@H]1CC/C(COC(=O)/C=C\C(=O)NCc1ccc(Cn3c(=O)sn(CCCl)c3=O)cc1)=C\CC[C@@]1(C)O[C@@H]21,-19.4% (active)
2,COc1ccc(/C(C)=C(\c2ccc(Cl)cc2)c2ccc(OCCN3CCCCC3)cc2)cc1,32.8% (inactive)
3,Cc1ccc2nc(Cl)c(Cn3nnnc3SCc3ccccc3)cc2c1,97.4% (inactive)
4,Nc1nc2ncc(CCNc3ccc(C(=O)O)cc3)nc2c(=O)[nH]1,58.2% (inactive)
5,CCN(CC)Cc1cc(Nc2c3ccc(Cl)cc3nc3c(C)cccc23)ccc1O,-19.7% (active)
6,ClCc1c(Cl)c(Cl)c(Cl)c(CCl)c1Cl,80.4% (inactive)
7,CN1CCN(C(=O)OCCOCCOC(=O)N2CCN(C)CC2)CC1,98.2% (inactive)
8,CCCCCC/C=N/Nc1ccc([N+](=O)[O-])cn1,62.5% (inactive)
9,COc1ccc2c(c1OC)C(=O)O[C@H]2[C@H]1c2c(cc3c(c2OC)OCO3)CCN1C,31.9% (inactive)
10,C/C(=C\c1ccc2ccccc2c1)[N+](=O)[O-],-25.7% (active)
11,O=C(/C=C/c1ccc(C(F)(F)F)cc1)c1ccc(Nc2nc(NCCO)nc(Nc3ccc(Cl)cc3)n2)cc1,77% (inactive)
12,Cc1cc(=O)cc(C)n1-c1ccccc1,103% (inactive)
13,c1ccc(-c2oc(-c3ccccc3)c(CN3CCCCC3)c2CN2CCCCC2)cc1,27% (inactive)
14,CCOc1ccc(NC(=O)Nc2ccc(OCC)cc2)cc1,96.7% (inactive)
15,N#Cc1ccc(C2C3=C(CCCC3=O)OC3=C2C(=O)c2ccccc2C3=O)cc1 (stereo not given),-21.4% (active)
16,O=[N+]([O-])c1cccc(-c2nc3sccn3c2-c2ccnc(NCCCNS(=O)(=O)c3ccc(C(F)(F)F)cc3)n2)c1,0.27% (active)
17,Nc1cccc(-c2nc3sccn3c2-c2ccnc(NCCCNS(=O)(=O)c3ccc(C(F)(F)F)cc3)n2)c1,-18.5% (active)
18,CNC(=O)c1[nH]cc(-c2ccccc2)c1-c1cc(OC)c2c(c1OC)OCO2,93.3% (inactive)
19,O=C(C(=O)N1CCCC1)c1cn(CCCn2cc(C(=O)C(=O)N3CCCC3)c3cc(Br)ccc32)c2ccc(Br)cc12,86.5% (inactive)
20,CCCCCN1C=C/C(=C\C(=O)N(C)c2cccc3ccccc23)c2ccccc21,97.1% (inactive)

# Reference: PubChem BioAssay (NCI)
